“And” between values parts separate entries of the source, which are not always exact repeats. Equal entries are not always repeated. About 2,000 (36%) of roughly 5,500 compounds were called active. Not shown: some 18% with an inconclusive outcome. Rule as the data show it: active = normalized growth mostly below about 0.91 (no sharp cut-off); inconclusive = no clear call, values can overlap the other calls; inactive = mostly above about 0.92. This is one part of the list.
Assay: chemical genetic growth profiling, strain panel (AID 1159580);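 also: tested at 20 µM; growth read once vehicle control cultures reached saturation at 30 °C; 1 = growth at the plate median or of vehicle wells; lower values mean less growth of the strain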
Settings: S. cerevisiae deletion strains, growth OD

Measured: normalized growth

CCCCCCCCCCCCCCCCCCOCC(O)CO (configuration not stated)
inactive: locus YAL013W, strain DEP1, active compounds read low 1.01 | locus YAL021C, strain ccr4, active compounds read low 1.01 | locus YAL026C, strain drs2, active compounds read low 1 | locus YAL030W, strain snc1, active compounds read low 0.991 | locus YBL061C, strain skt5, active compounds read low 0.987 | locus YBR009C, strain hhf1, active compounds read low 0.959 | locus YBR021W, strain FUR4, active compounds read low 1.03 | locus YBR023C, strain chs3, active compounds read low 0.99 | locus YBR171W, strain sec66, active compounds read low 0.999 | locus YBR229C, strain ROT2, active compounds read low 1.01 | locus YBR231C, strain swc5, active compounds read low 0.981 | locus YBR279W, strain paf1, active compounds read low 0.992 | locus YCL011C, strain gbp2, active compounds read low 0.988 | locus YCL016C, strain dcc1, active compounds read low 0.994 | locus YCL029C, strain bik1, active compounds read low 1.01 | locus YCL061C, strain MRC1, active compounds read low 0.996 | locus YCL069W, strain vba3, active compounds read low 0.998 | locus YCR088W, strain abp1, active compounds read low 0.997 | locus YDL005C, strain med2, active compounds read low 0.989 | locus YDL035C, strain GPR1, active compounds read low 1.02 | locus YDL040C, strain nat1, active compounds read low 0.973 | locus YDL074C, strain BRE1, active compounds read low 1.06 | locus YDL101C, strain DUN1, active compounds read low 1.01 | locus YDL185W, strain tfp1, active compounds read low 1.02 | locus YDL192W, strain arf1, active compounds read low 1.01 | locus YDR001C, strain nth1, active compounds read low 0.995 | locus YDR069C, strain doa4, active compounds read low 0.973 | locus YDR101C, strain arx1, active compounds read low 1.04 | locus YDR137W, strain rgp1, active compounds read low 0.987 | locus YDR150W, strain NUM1, active compounds read low 0.998 | locus YDR159W, strain sac3, active compounds read low 0.952 | locus YDR162C, strain NBP2, active compounds read low 0.991 | locus YDR195W, strain ref2 0.951 | locus YDR297W, strain sur2, active compounds read low 0.995 | locus YDR318W, strain mcm21, active compounds read low 0.986 | locus YDR334W, strain swr1, active compounds read low 0.994 | locus YDR335W, strain msn5, active compounds read low 1 | locus YDR388W, active compounds read low 1.01 | locus YDR392W, strain spt3, active compounds read low 0.858 | locus YDR502C, strain sam2, active compounds read low 1.02 | locus YEL003W, strain gim4, active compounds read low 0.998 | locus YEL037C, strain rad23, active compounds read low 1 | locus YEL061C, strain CIN8 (second series), active compounds read low 0.992 | locus YEL061C, strain CIN8, active compounds read low 1.01 | locus YER015W, strain faa2, active compounds read low 0.989 | locus YER016W, strain bim1, active compounds read low 0.994 | locus YER110C, active compounds read low 1.01 | locus YER111C, strain swi4, active compounds read low 0.979 | locus YER155C, strain BEM2 (second series), active compounds read low 0.948 | locus YER155C, strain BEM2, active compounds read low 1.01 | locus YER167W, strain BCK2, active compounds read low 1 | locus YFR010W, strain ubp6, active compounds read low 1.01 | locus YGL078C, strain dbp3, active compounds read low 1.02 | locus YGL086W, strain mad1, active compounds read low 1.05 | locus YGL167C, strain pmr1, active compounds read low 0.986 | locus YGL173C, strain kem1, active compounds read low 0.984 | locus YGL227W, strain vid30, active compounds read low 0.985 | locus YGL240W, strain doc1, active compounds read low 0.966 | locus YGL248W, strain PDE1, active compounds read low 1 | locus YGL253W, strain hxk2, active compounds read low 1 | locus YGR135W, strain pre9, active compounds read low 0.968 | locus YGR252W, strain gcn5, active compounds read low 0.969 | locus YHR013C, strain ard1, active compounds read low 0.938 | locus YHR027C, strain rpn1, active compounds read low 0.998 | locus YHR030C, strain SLT2, active compounds read low 1.01 and 1.02 | locus YHR079C, strain IRE1 (second series), active compounds read low 1 | locus YHR079C, strain IRE1, active compounds read low 0.993 | locus YHR094C, strain hxt1, active compounds read low 1.01 | locus YHR129C, strain ARP1, active compounds read low 1.01 | locus YHR142W, strain chs7, active compounds read low 1.04 | locus YHR200W, strain rpn10, active compounds read low 1.01 | locus YIL066C, strain RNR3, active compounds read low 1.01 | locus YIL073C, strain SPO22, active compounds read low 1.01 | locus YIL125W, strain kgd1, active compounds read low 1.01 | locus YIR030C, strain dcg1, active compounds read low 1 | locus YJL092W, strain hpr5, active compounds read low 0.999 | locus YJL095W, strain BCK1 (second series), active compounds read low 0.998 | locus YJL095W, strain BCK1, active compounds read low 1.02 and 0.984 | locus YJL115W, strain asf1, active compounds read low 0.987 | locus YJL129C, strain trk1, active compounds read low 0.984 | locus YJL134W, strain LCB3, active compounds read low 0.997 | locus YJL154C, strain vps35, active compounds read low 0.992 | locus YJL164C, strain tpk1, active compounds read low 1 | locus YJL166W, strain qcr8, active compounds read low 0.99 | locus YJL168C, strain set2, active compounds read low 0.999 | locus YJL187C, strain SWE1 (second series), active compounds read low 1.03 | locus YJL187C, strain SWE1, active compounds read low 0.996
